Measured values reported in PubChem BioAssay AID1159580 (chemical genetic matrix, 2015).
The campaign covered roughly 5,500 compounds. About 2,000 (36%) were called active. Roughly 18% stayed inconclusive and do not appear here. No stated cut-off is given here; in the data, active means normalized growth mostly below about 0.91 (no sharp cut-off); inconclusive means no clear call, values can overlap the other calls; inactive means mostly above about 0.92. Some of the results follow.

Test: chemical genetic growth profiling, strain panel (AID 1159580);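 further: tested at 20 µM; growth read once vehicle control cultures reached saturation at 30 °C; 1 = growth at the plate median or of vehicle wells; lower values mean less growth of the strain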
Conditions: growth OD

Measured: normalized growth

O=C1NS(=O)(=O)c2ccccc21
inactive: S. cerevisiae deletion strains, locus YJR066W, strain TOR1, hits give low values 0.939 | S. cerevisiae deletion strains, locus YKL009W, strain mrt4, hits give low values 0.988 | S. cerevisiae deletion strains, locus YKL068W, hits give low values 1 | S. cerevisiae deletion strains, locus YKL085W, strain MDH1 (second series), hits give low values 0.994 | S. cerevisiae deletion strains, locus YKL085W, strain MDH1, hits give low values 0.994 | S. cerevisiae deletion strains, locus YKL160W, strain elf1, hits give low values 0.991 | S. cerevisiae deletion strains, locus YKL190W, strain CNB1, hits give low values 1.01 | S. cerevisiae deletion strains, locus YKR001C, strain vps1, hits give low values 0.996 | S. cerevisiae deletion strains, locus YKR026C, strain gcn3, hits give low values 1.03 | S. cerevisiae deletion strains, locus YKR091W, strain srl3, hits give low values 1.01 | S. cerevisiae deletion strains, locus YLL001W, strain dnm1, hits give low values 0.986 | S. cerevisiae deletion strains, locus YLL026W, hits give low values 1.02 | S. cerevisiae deletion strains, locus YLL041C, strain sdh2, hits give low values 1.02 | S. cerevisiae deletion strains, locus YLR027C, strain aat2, hits give low values 1.02 | S. cerevisiae deletion strains, locus YLR039C, strain RIC1, hits give low values 1.01 | S. cerevisiae deletion strains, locus YLR058C, strain SHM2, hits give low values 1.02 | S. cerevisiae deletion strains, locus YLR102C, strain apc9, hits give low values 0.979 | S. cerevisiae deletion strains, locus YLR113W, strain HOG1, hits give low values 0.978 | S. cerevisiae deletion strains, locus YLR221C, strain rsa3, hits give low values 1.06 | S. cerevisiae deletion strains, locus YLR258W, strain gsy2, hits give low values 1.03 | S. cerevisiae deletion strains, locus YLR262C, strain YPT6 (second series), hits give low values 1.01 | S. cerevisiae deletion strains, locus YLR262C, strain YPT6, hits give low values 1.02 | S. cerevisiae deletion strains, locus YLR268W, strain sec22, hits give low values 0.978 | S. cerevisiae deletion strains, locus YLR320W, strain mms22, hits give low values 1.06 | S. cerevisiae deletion strains, locus YLR330W, strain CHS5, hits give low values 1 | S. cerevisiae deletion strains, locus YLR342W, strain FKS1 (second series), hits give low values 0.968 | S. cerevisiae deletion strains, locus YLR342W, strain FKS1, hits give low values 1.03 | S. cerevisiae deletion strains, locus YLR357W, strain rsc2, hits give low values 1.01 | S. cerevisiae deletion strains, locus YLR370C, strain arc18, hits give low values 1.02 | S. cerevisiae deletion strains, locus YLR371W, strain rom2, hits give low values 0.983 | S. cerevisiae deletion strains, locus YLR384C, strain iki3, hits give low values 1.04 | S. cerevisiae deletion strains, locus YLR418C, strain cdc73, hits give low values 0.989 | S. cerevisiae deletion strains, locus YML016C, strain PPZ1, hits give low values 1.01 | S. cerevisiae deletion strains, locus YML032C, strain rad52, hits give low values 0.986 | S. cerevisiae deletion strains, locus YML120C, strain ndi1, hits give low values 0.995 | S. cerevisiae deletion strains, locus YML124C, strain tub3, hits give low values 0.999 | S. cerevisiae deletion strains, locus YMR058W, strain fet3, hits give low values 1.03 | S. cerevisiae deletion strains, locus YMR078C, strain ctf18, hits give low values 0.989 | S. cerevisiae deletion strains, locus YMR125W, strain sto1, hits give low values 0.999 | S. cerevisiae deletion strains, locus YMR129W, hits give low values 1.02 | S. cerevisiae deletion strains, locus YMR205C, strain PFK2, hits give low values 1.03 | S. cerevisiae deletion strains, locus YMR223W, strain ubp8, hits give low values 0.985 | S. cerevisiae deletion strains, locus YMR231W, strain pep5, hits give low values 1.02 | S. cerevisiae deletion strains, locus YMR307W, strain GAS1, hits give low values 0.935 | S. cerevisiae deletion strains, locus YNL067W, strain RPL9B, hits give low values 1.01 | S. cerevisiae deletion strains, locus YNL071W, strain lat1, hits give low values 1.01 | S. cerevisiae deletion strains, locus YNL153C, strain GIM3, hits give low values 1.03 | S. cerevisiae deletion strains, locus YNL183C, strain NPR1, hits give low values 0.931 | S. cerevisiae deletion strains, locus YNL209W, strain ssb2, hits give low values 1 | S. cerevisiae deletion strains, locus YNL233W, strain BNI4, hits give low values 1.02 | S. cerevisiae deletion strains, locus YNL248C, strain rpa49, hits give low values 1.08 | S. cerevisiae deletion strains, locus YNL250W, strain rad50, hits give low values 0.985 | S. cerevisiae deletion strains, locus YNL271C, strain bni1, hits give low values 0.986 | S. cerevisiae deletion strains, locus YNL298W, strain CLA4, hits give low values 0.987 | S. cerevisiae deletion strains, locus YNL307C, strain MCK1, hits give low values 0.99 | S. cerevisiae deletion strains, locus YNL322C, strain KRE1 (second series), hits give low values 1.02 | S. cerevisiae deletion strains, locus YNR049C, strain mso1, hits give low values 1.02 | S. cerevisiae deletion strains, locus YNR052C, strain pop2, hits give low values 0.981 | S. cerevisiae deletion strains, locus YOL006C, strain TOP1, hits give low values 1.08 | S. cerevisiae deletion strains, locus YOL012C, strain htz1 1.16 | S. cerevisiae deletion strains, locus YOL147C, strain pex11, hits give low values 0.992 | S. cerevisiae deletion strains, locus YOR001W, strain rrp6, hits give low values 1.06 | S. cerevisiae deletion strains, locus YOR061W, strain CKA2, hits give low values 1.02 | S. cerevisiae deletion strains, locus YOR069W, strain VPS5, hits give low values 1.01 | S. cerevisiae deletion strains, locus YOR070C, strain gyp1, hits give low values 1.02 | S. cerevisiae deletion strains, locus YOR080W, strain dia2, hits give low values 1.03 | S. cerevisiae deletion strains, locus YOR083W, strain WHI5, hits give low values 0.981 | S. cerevisiae deletion strains, locus YOR106W, strain vam3, hits give low values 0.977 | S. cerevisiae deletion strains, locus YOR136W, strain idh2, hits give low values 0.986 | S. cerevisiae deletion strains, locus YOR144C, strain elg1, hits give low values 0.993 | S. cerevisiae deletion strains, locus YOR184W, strain ser1, hits give low values 0.987 | S. cerevisiae deletion strains, locus YOR231W, strain MKK1, hits give low values 0.985 | S. cerevisiae deletion strains, locus YOR265W, strain rbl2, hits give low values 1.03 | S. cerevisiae deletion strains, locus YOR270C, strain vph1, hits give low values 1.06 | S. cerevisiae deletion strains, locus YOR290C, strain snf2, hits give low values 0.963 | S. cerevisiae deletion strains, locus YOR316C, strain cot1, hits give low values 0.983 | S. cerevisiae deletion strains, locus YPL051W, strain arl3, hits give low values 1.02 | S. cerevisiae deletion strains, locus YPL078C, strain atp4, hits give low values 0.98 | S. cerevisiae deletion strains, locus YPL106C, strain sse1, hits give low values 0.997 | S. cerevisiae deletion strains, locus YPL240C, strain hsp82, hits give low values 1.01 | S. cerevisiae deletion strains, locus YPL241C, strain CIN2, hits give low values 1 | S. cerevisiae deletion strains, locus YPL256C, strain CLN2, hits give low values 0.979 | S. cerevisiae deletion strains, locus YPR119W, strain clb2, hits give low values 0.982 | S. cerevisiae deletion strains, locus YPR141C, strain kar3, hits give low values 0.982 | S. cerevisiae deletion strains, locus YPR163C, strain tif3, hits give low values 0.986 | S. cerevisiae deletion strains, locus YPR167C, strain met16, hits give low values 0.984 | S. cerevisiae deletion strains, strain wtn01, hits give low values 0.974 | S. cerevisiae strains, strain wild type, hits give low values 1.01
